The panel holds about 83,000 compounds, 20% with a hit somewhere; the sample as a whole holds those more often.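 Note: values are percent growth. 100 is the growth of untreated cells, values between 100 and 0 indicate rising inhibition; between -100 and 0 indicates cell death.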 A number with no mark means an inactive call. Calls of active or inactive are those of the source. Rule for the calls: active = growth percent below 10; inactive = the rest.

The text below walks through data of PubChem BioAssay (NCI).

What all share (assay): NCI-60 one-dose screen, 48 h (100 = growth as untreated, 0 = no growth, -100 = all killed)
What all share (conditions): 10 µM unless noted

In assay [1] the test system is HCT-15 colon.
Assay [2] concerns HT29 colon.
Assay [3] relates to SNB-75 CNS.
The test system of assay [4] is SNB-19 CNS.
Assay [5] has as its system U251 CNS.
Assay [6] relates to PC-3 prostate.
The subject of assay [7] is SK-MEL-5 melanoma.
Assay [8] has as its system UACC-62 melanoma.
For assay [9], the system named is LOX IMVI melanoma.
The subject of assay [10] is SK-MEL-28 melanoma.
The test system of assay [11] is SK-MEL-2 melanoma.
Assay [12] deals with EKVX NSCLC.
The test system of assay [13] is SN12C renal.
The test system of assay [14] is UO-31 renal.
Assay [15] has as its system TK-10 renal.
In assay [16] the test system is ACHN renal.
Assay [17] relates to CAKI-1 renal.
The test system of assay [18] is A498 renal.
In assay [19] the test system is CCRF-CEM leukemia.
Assay [20] has as its system MOLT-4 leukemia.

`N#C/C(=C/c1ccc([N+](=O)[O-])cc1)n1nnc2cc(F)c(F)cc21`: the growth in assay [1] was -7.15% (active); in assay [2] it was 69.4%; in assay [3], 74.9%; in assay [4], 73.7%; in assay [5] it was 59%; in assay [6], 52.5%. Also, the growth in assay [7] is 88.6%; in assay [8], 57.2%; in [9], 42.4%; in [10] it was 97.6%; in assay [11] it was 75.6%; in assay [12], 103%. In addition, the growth in [13] was 61.1%; in assay [14] it was 64.7%; in assay [15], 24.5%; in [16], 36.2%; in assay [17], 71.2%; in [18], 75.3%. For the same compound, the growth in assay [19] was 15.1%; in assay [20] it was 38.6%.

Turning to `CCOC(=O)c1cc(-c2ccc([N+](=O)[O-])cc2)n(-c2ccc(C(=O)O)c(O)c2)c1C`, the growth in assay [1] is 50.2%; in assay [2] it was 44.2%; in assay [3], 53.5%; in assay [4] it was 90.7%; in assay [5] it was 70.9%; in [6], 23.5%. Moreover, the growth was 52% in [7]; 54% in assay [8]; 66.8% in assay [9]; 90.5% in [10]; 53.8% in [11]; 55.3% in assay [12]. Further, the growth in assay [13] was 72.7%; in [14], 24.5%; in assay [15], 101%; in [16], 68.7%; in assay [17], 79.4%; in assay [18] it was 76.4%. Further, the growth in assay [19] was 50%; in [20] it was 27.2%.

On to `CCOC(=O)c1c(C)c2c(n1C)CSc1cc(C(=O)c3ccccc3)c(=O)[nH]c1-2`, for which the growth in assay [1] was 105% [100 µM]; in assay [2] it was 108% [100 µM]; in [3], 89.5% [100 µM]; in assay [4] it was 102% [100 µM]; in assay [5], 97.8% [100 µM]; in assay [6] it was 82.5% [100 µM]. Besides, the growth in assay [7] is 85.8% [100 µM]; in assay [8], 78.5% [100 µM]; in assay [9], 91.1% [100 µM]; in assay [10] it was 105% [100 µM]; in assay [11], 122% [100 µM]; in assay [12], 71.8% [100 µM]. In addition, the growth in [13] is 103% [100 µM]; in [14], 84.7% [100 µM]; in [15], 103% [100 µM]; in assay [16] it was 84.9% [100 µM]; in assay [17], 66% [100 µM]; in [18] it was 87.7% [100 µM]. Besides, the growth in assay [19] is 106% [100 µM]; in assay [20], 87.3% [100 µM].

On to `O=C(Nc1cc(Cl)ccc1O)c1ccc(Nc2ccnc(C(F)(F)F)c2)cc1`, for which the growth in [1] was 30.9%; in assay [2], 95.5%; in [3], 69.2%; in [4], 24.6%; in [5] it was 31.7%; in assay [6], 14.7%. The growth is 47.1% in [7]; 27.7% in assay [8]; 27.8% in assay [9]; 41.4% in assay [11]; 71.2% in assay [12]; 35.6% in assay [13]. Besides, the growth in [14] is 12.6%; in assay [15], 79%; in assay [16], 23.7%; in assay [17], 58.7%; in [18], 35.8%; in assay [19], 2.44% (active). Also, in [20], the growth was 19.2%.

Regarding `O=C1c2c(c3c4ccc(Br)cc4oc3c3[nH]c4ccccc4c23)C(=O)N1O`, the growth in assay [1] is 19%; in [2] it was 8.99% (active); in assay [3], 4.21% (active); in [4], 29.7%; in [5], 22.8%; in assay [6], 40.9%. The growth in assay [7] is -71.8% (active); in assay [8], -2.55% (active); in assay [9], 6.55% (active); in assay [11], 20%; in assay [12], 66.6%; in [13] it was 14.5%. Moreover, the growth was 13.8% in assay [14]; 121% in [15]; 22.8% in assay [16]; 29% in [17]; 13.1% in [18]; 11.4% in assay [19]. In [20], the growth is 11.2%.

As to `O=C1CNC(c2ccccc2)C(c2ccccc2)N1` (stereo not given), the growth in assay [1] is 104%; in assay [2], 85.2%; in assay [3], 75.8%; in assay [4], 100%; in assay [5], 97.5%; in assay [6], 81.6%. Also, the growth in assay [7] was 104%; in assay [8], 96.6%; in [9] it was 92.1%; in [11], 94.7%; in [12] it was 102%; in assay [13] it was 99.8%. The growth is 109% in [14]; 103% in assay [15]; 98.5% in assay [16]; 81.2% in [17]; 74.7% in assay [18]; 69.9% in [19]. Besides, the growth in assay [20] was 104%.

Take `CC(C)CCNC(=O)Cn1cccc(NC(=O)OCc2ccccc2)c1=O`: the growth in [1] is 111%; in assay [2], 108%; in assay [3] it was 79.9%; in assay [4], 103%; in assay [5], 101%; in assay [6] it was 92.3%. The growth in assay [7] is 96.1%; in assay [8], 111%; in [9], 89.8%; in assay [11], 112%; in [12], 101%; in assay [13] it was 103%. Further, the growth in assay [14] was 76%; in assay [15] it was 130%; in assay [16] it was 103%; in assay [17] it was 70.3%; in [18] it was 117%; in assay [19] it was 96.6%. For the same compound, the growth in [20] is 106%.

Consider `O=C1COCCN1c1ccc(Nc2nc(Cl)nc(OCc3cn(Cc4ccccc4)nn3)n2)cc1`, for which the growth in assay [1] was 93.3%; in [2], 90.8%; in assay [3] it was 101%; in assay [4] it was 90.3%; in [5] it was 83.4%; in [6], 89.4%. The growth was 95.8% in assay [7]; 92.2% in [8]; 75.7% in assay [9]; 85.6% in assay [11]; 99.5% in assay [12]; 94.2% in [13]. In addition, the growth is 73.6% in assay [14]; 98.6% in assay [15]; 101% in assay [16]; 84.4% in assay [17]; 92.2% in [18]; 60% in assay [19]. In addition, the growth in assay [20] was 62%.
